From PubChem
Hits are enriched below; roughly 3.9% of the tested compounds scored in any of these assays.
CDK5 p35 inh: inhibitors of human CDK5/p35 kinase; inhibition, % at 10 µM; 0.01% of 330,000 active; Q00535+Q15078; Recombinant CDK5/p35, ADP-Glo luminescence, 60 min;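 active = highest replicate inhibition of at least 50% and at least 75% of replicates reaching 50%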;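 note: plate controls were DMSO neutral control for no effect and GW8510 at 10 µM for full effect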
Target sequence (Q00535 whole entry, looked up): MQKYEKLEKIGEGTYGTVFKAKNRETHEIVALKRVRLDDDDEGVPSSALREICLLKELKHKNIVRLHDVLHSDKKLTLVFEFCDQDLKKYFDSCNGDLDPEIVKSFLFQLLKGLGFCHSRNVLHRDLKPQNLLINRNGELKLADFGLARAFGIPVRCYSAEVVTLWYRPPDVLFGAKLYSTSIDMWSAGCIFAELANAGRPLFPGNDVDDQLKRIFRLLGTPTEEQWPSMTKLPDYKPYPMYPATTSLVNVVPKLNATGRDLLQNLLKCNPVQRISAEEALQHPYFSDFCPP
Target sequence (Q15078 whole entry, looked up): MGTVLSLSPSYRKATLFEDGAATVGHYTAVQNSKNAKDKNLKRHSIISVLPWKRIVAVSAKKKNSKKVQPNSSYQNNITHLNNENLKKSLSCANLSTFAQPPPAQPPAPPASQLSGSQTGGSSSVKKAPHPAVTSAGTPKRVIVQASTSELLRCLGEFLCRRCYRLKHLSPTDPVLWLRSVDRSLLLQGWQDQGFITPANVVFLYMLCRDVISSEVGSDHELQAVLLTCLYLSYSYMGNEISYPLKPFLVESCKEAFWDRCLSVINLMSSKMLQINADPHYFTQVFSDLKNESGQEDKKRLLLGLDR
Casp6 inh: caspase-6 (human) enzyme inhibition | P55212 | inhibition, % at 12.5 µM | AID 686996 | 0.53% of 350,000 active | purified caspase-6, Z-VEID-R110 cleavage fluorescence;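 active = mean inhibition across replicates at least about 35%, with every replicate also reaching that limit, limit read from the data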;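 note: 0% = median of neutral control wells and 100% = no fluorescence left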
ALR H2O2 inh: blocks human ALR sulfhydryl oxidase activity; P55789; purified ALR, DTT oxidation, H2O2 HRP-luminol luminescence; inhibition, % (test concentration not listed); 3.8% of 290,000 active; AID 485317;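 active = mean replicate inhibition above about 79%, with every replicate also reaching it, limit read from the data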
N-glyco inh: N-linked glycosylation inhibition. reporter increase, % at 12.5 µM. D54 ERlucT glycosylation luciferase reporter, 24 h; percent of 100 nM tunicamycin response. 0.23% of 360,000 active. AID 588692;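 active = mean luciferase reporter signal, scaled so untreated is 0 and the glycosylation-blocking control 100, at or above a set limit in every replicate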;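 note: luciferase carries N-glycosylation sites so blocking glycosylation raises the light; 0% = median of neutral control wells and 100% = median of 100 nM tunicamycin wells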
NSD2 HMT inh: NSD2 (human) methyltransferase inhibition; O96028; NSD2 peptide methylation, AlphaScreen, 120 min; inhibition, % at 12.5 µM; 0.54% of 310,000 active; AID 743445; in the data active = inhibition above about 50%
Mot1-301 SUMO: SUMOylation pathway inhibition by Mot1-301 growth rescue; S. cerevisiae Mot1-301 growth rescue, ATP luminescence, 38.5C; percent above DMSO median, 100 means doubled; growth rescue, % at 18.8 µM; 1% of 320,000 active;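 active = every valid replicate shows activation above 250% relative to neutral control wells; inactive = the rest, any valid replicate at or below 250%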;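 note: OY570 slx delta 5 strain wells were the positive control but not used for scaling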
Numbers without * were called inactive; x = no result given.

SMILES	CDK5 p35 inh	Casp6 inh	ALR H2O2 inh	N-glyco inh	NSD2 HMT inh	Mot1-301 SUMO
CN(C)/C=C(\C=O)c1ncc(C(F)(F)F)cc1Cl	1	1	4	1	0	905*
CN(C)CCCN1c2ccccc2Sc2ccccc21	0	-5	98*	-3	x	89
CC1(C)CC2(C)OC2C2(C1)N=NC(=Nc1ccccc1)O2 (configuration not stated)	x	x	x	45*	17	x
COc1ccc(/C=N/NC(=O)C(=O)Nc2ccccn2)cc1OC	0	x	x	1	0	-2
Cc1noc(C)c1NC(=O)N(C)C[C@@H]1Oc2ccc(NC(=O)Cc3ccccc3)cc2C(=O)N([C@H](C)CO)C[C@H]1C	x	-4	x	x	x	x
COc1cccc(CNc2ccc(F)c([N+](=O)[O-])c2)c1O	1	2	98*	-2	-1	12
COc1ccc2c3c(n(C)c2c1)[C@H](CO)N(C(=O)Cc1ccccn1)CC31CCN(C)CC1	x	1	x	x	x	x
O=C(C[C@H]1CC[C@@H](NC(=O)C2CCOCC2)[C@@H](CO)O1)NCC1CC1	x	9	x	x	x	x
Cc1ccc(NC(=O)CSc2ncnc3ccccc23)cc1S(=O)(=O)N1CCOCC1	0	-2	99*	-3	-5	22
COc1ccc(-c2[nH]c(-c3ccc(C)cc3)nc2SCC(=O)Nc2nccs2)cc1	0	0	94*	0	0	-28
C[C@@H]1CN([C@@H](C)CO)C(=O)c2cc(NS(=O)(=O)c3cn(C)cn3)ccc2O[C@@H]1CN(C)C(=O)Nc1ccc(C(F)(F)F)cc1	x	2	x	x	x	x
CCN(CC)c1ccc(NC(=S)NC(=O)c2cccs2)cc1	0	-2	98*	0	8	1
CC1(C)CC(=O)C(C=Nc2cccnc2/N=C/C2=C(O)CC(C)(C)CC2=O)=C(O)C1	-1	41*	-2	0	-7	17
N#Cc1ccc(-c2ccc3c(c2)[C@@H]2[C@@H](CCN2C(=O)c2ccc4c(c2)OCO4)[C@@H](CO)N3)cc1	x	-2	x	x	x	x
Cc1ccc(NC2CCCN(C(=O)CSc3ccccn3)C2)cc1C (configuration not stated)	1	-2	99*	1	5	-6
CCC1=Nc2cc(C(=O)NCc3ccco3)ccc2Sc2ccc(Cl)cc21	1	x	10	20	0	45
N=C(N)SCc1ccccn1	x	x	-13	3	-2	-17
COc1ccc(Br)cc1C1CC(=O)N2CN(C)CSC2=C1C#N (configuration not stated)	1	35*	-14	2	x	15
CCC(C)(C(=O)NC1CCCCC1)N(C(=O)c1ccccn1)c1ccccc1 (configuration not stated)	-1	x	-10	-4	-1	6
O=C(O)CCS(=O)(=O)c1nc(-c2cccs2)cc(C(F)(F)F)n1	0	6	97*	-3	31	11
Cc1nc(Cl)cc(N/N=C/c2ccc(O)cc2)n1	1	2	99*	-1	18	33
CN(C)C(=O)[C@H]1[C@H](CO)[C@H]2Cn3c(cccc3=O)[C@H]2N1C(=O)C1CCCC1	x	-1	x	x	x	x
O=C(c1ccc(Cn2cc(Cl)cn2)cc1)N1CCN(c2ccccc2)CC1	0	x	98*	3	-2	x
O=C(c1ccco1)N1CCN=C1SCc1c(F)cccc1Cl	-1	x	9	0	x	381
Cc1ccc(-c2nn(Cc3ccccc3)cc2/C=C/C(=O)O)cc1	0	x	3	1	1	x
SMILES	CDK5 p35 inh	Casp6 inh	ALR H2O2 inh	N-glyco inh	NSD2 HMT inh	Mot1-301 SUMO
c1cc(CNc2ccc3c(c2)OCO3)ccn1	-2	x	87*	4	6	580
CCN(CC)c1ccc(/C=C2\CCC(/C=N/NC(=O)c3ccc(=O)n(C)c3)=C2N2CCOCC2)cc1	2	1	100*	-1	0	2
Cc1ccc(C(=O)/C=C2\NCCNC2=O)cc1	-4	x	4	-10	x	-13
Nc1ccc2nc(SCC(=O)Nc3ccc(N4CCOCC4)c(Cl)c3)sc2c1	-2	x	99*	-3	3	-6
O=C(CCSc1nc(-c2ccccc2)c(-c2ccccc2)o1)N1CCCCC1	x	2	x	-5	0	x
CCN1CCC(N2CCN(c3ccc(F)cc3)CC2)CC1	-1	-28	97*	0	4	-12
